Measurements published in PubChem BioAssay AID1159580 (chemical genetic matrix, 2015).
Screen size: about 5,500 compounds; about 2,000 (36%) were called active. Not shown: some 18% with an inconclusive outcome. Rule as the data show it: active = normalized growth mostly below about 0.91 (no sharp cut-off); inconclusive = no clear call, values can overlap the other calls; inactive = mostly above about 0.92. The list shows a part of the results.

Assay: chemical genetic growth profiling, strain panel (AID 1159580);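 also: tested at 20 µM; growth read once vehicle control cultures reached saturation at 30 °C; 1 = growth at the plate median or of vehicle wells; lower values mean less growth of the strain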
Conditions: S. cerevisiae deletion strains, growth OD

Measured: normalized growth

COC(=O)C[C@H]1C(C)(C)C2(Cl)O[C@@]34CC2C(=O)[C@]1(C)C3CC[C@]1(C)C4=CC(=O)O[C@H]1c1ccoc1 (stereo not given in full)
inactive: locus YAL013W, strain DEP1, active compounds read low 1.01 | locus YBR021W, strain FUR4, active compounds read low 0.995 | locus YBR229C, strain ROT2, active compounds read low 1 | locus YCL029C, strain bik1, active compounds read low 1.01 | locus YDL035C, strain GPR1, active compounds read low 1.02 | locus YDL074C, strain BRE1, active compounds read low 0.989 | locus YDL101C, strain DUN1, active compounds read low 0.997 | locus YDL134C, strain PPH21, active compounds read low 0.999 | locus YDL185W, strain tfp1, active compounds read low 0.994 | locus YDL192W, strain arf1, active compounds read low 0.99 | locus YDR101C, strain arx1, active compounds read low 0.993 | locus YDR162C, strain NBP2, active compounds read low 0.971 | locus YDR318W, strain mcm21, active compounds read low 1 | locus YDR388W, active compounds read low 0.993 | locus YDR502C, strain sam2, active compounds read low 0.996 | locus YEL061C, strain CIN8, active compounds read low 1 | locus YER110C, active compounds read low 0.993 | locus YER155C, strain BEM2, active compounds read low 1.01 | locus YER167W, strain BCK2, active compounds read low 1.01 | locus YGL078C, strain dbp3, active compounds read low 0.99 | locus YGL086W, strain mad1, active compounds read low 0.989 | locus YGL248W, strain PDE1, active compounds read low 1 | locus YGR078C, strain PAC10, active compounds read low 0.991 | locus YGR135W, strain pre9, active compounds read low 0.976 | locus YGR252W, strain gcn5, active compounds read low 0.966 | locus YHR030C, strain SLT2, active compounds read low 0.999 | locus YHR079C, strain IRE1 (second series), active compounds read low 0.996 | locus YHR094C, strain hxt1, active compounds read low 0.995 | locus YHR129C, strain ARP1, active compounds read low 1 | locus YHR200W, strain rpn10, active compounds read low 0.992 | locus YIL066C, strain RNR3, active compounds read low 1.01 | locus YIL073C, strain SPO22, active compounds read low 1 | locus YIL125W, strain kgd1, active compounds read low 1 | locus YIR030C, strain dcg1, active compounds read low 0.986 | locus YJL095W, strain BCK1, active compounds read low 0.996 | locus YJL134W, strain LCB3, active compounds read low 1.01 | locus YJL168C, strain set2, active compounds read low 0.987 | locus YJL187C, strain SWE1 (second series), active compounds read low 1 | locus YJR075W, strain HOC1, active compounds read low 1.01 | locus YKL009W, strain mrt4, active compounds read low 0.983 | locus YKL068W, active compounds read low 1.01 | locus YKL085W, strain MDH1 (second series), active compounds read low 0.996 | locus YKL085W, strain MDH1, active compounds read low 0.996 | locus YKR001C, strain vps1, active compounds read low 1 | locus YLR039C, strain RIC1, active compounds read low 1.05 | locus YLR058C, strain SHM2, active compounds read low 1 | locus YLR102C, strain apc9, active compounds read low 1 | locus YLR268W, strain sec22, active compounds read low 1 | locus YLR342W, strain FKS1 (second series), active compounds read low 1.02 | locus YLR371W, strain rom2, active compounds read low 0.996 | locus YLR418C, strain cdc73, active compounds read low 0.96 | locus YML016C, strain PPZ1, active compounds read low 1.01 | locus YML032C, strain rad52, active compounds read low 0.995 | locus YML124C, strain tub3, active compounds read low 0.992 | locus YMR078C, strain ctf18, active compounds read low 1.01 | locus YMR223W, strain ubp8, active compounds read low 0.979 | locus YMR307W, strain GAS1, active compounds read low 0.957 | locus YNL067W, strain RPL9B, active compounds read low 1 | locus YNL153C, strain GIM3, active compounds read low 1 | locus YNL233W, strain BNI4, active compounds read low 0.995 | locus YNL250W, strain rad50, active compounds read low 0.995 | locus YNL271C, strain bni1, active compounds read low 0.998 | locus YNL298W, strain CLA4, active compounds read low 0.99 | locus YNL307C, strain MCK1, active compounds read low 0.991 | locus YNR052C, strain pop2, active compounds read low 0.998 | locus YOL006C, strain TOP1, active compounds read low 1.02 | locus YOL012C, strain htz1 0.78 | locus YOL147C, strain pex11, active compounds read low 0.99 | locus YOR061W, strain CKA2, active compounds read low 1.01 | locus YOR069W, strain VPS5, active compounds read low 1 | locus YOR136W, strain idh2, active compounds read low 0.988 | locus YOR144C, strain elg1, active compounds read low 0.995 | locus YOR184W, strain ser1, active compounds read low 1.01 | locus YOR316C, strain cot1, active compounds read low 0.988 | locus YPL241C, strain CIN2, active compounds read low 1 | locus YPR119W, strain clb2, active compounds read low 0.989 | locus YPR141C, strain kar3, active compounds read low 0.997 | locus YPR163C, strain tif3, active compounds read low 0.991 | locus YPR167C, strain met16, active compounds read low 0.991 | strain wtn01, active compounds read low 1.02
